The results in this text go back to PubChem BioAssay (NCI).

Common to all, as to assay: NCI-60 one-dose screen, 48 h (100 = growth as untreated, 0 = no growth, -100 = all killed)
In one test the test system is HCT-15 colon. The note with it: 10 µM unless noted.
The next test relates to HT29 colon. Conditions: 10 µM unless noted.
The next test has as its system SNB-75 CNS. The note with it: 10 µM unless noted.
For the next test, the system named is SNB-19 CNS. Conditions: 10 µM unless noted.
The subject of the next test is U251 CNS. Conditions: 10 µM unless noted.
A further test concerns PC-3 prostate. The note with it: 10 µM unless noted.
A further test relates to SK-MEL-5 melanoma. The note with it: 10 µM unless noted.
The subject of the next test is UACC-62 melanoma. Conditions: 10 µM unless noted.
The test system of another test is LOX IMVI melanoma. Conditions: 10 µM unless noted.
A further test concerns SK-MEL-28 melanoma. Conditions: 10 µM unless noted.
A further test has as its system EKVX NSCLC. Conditions: 10 µM unless noted.
For another test, the system named is SN12C renal. The note with it: 10 µM unless noted.
The test system of the next test is UO-31 renal. The note with it: 10 µM unless noted.
The subject of another test is TK-10 renal. Conditions: 10 µM unless noted.
In another test the test system is ACHN renal. Conditions: 10 µM unless noted.
For the next test, the system named is CAKI-1 renal. The note with it: 10 µM unless noted.
For a further test, the system named is A498 renal. Conditions: 10 µM unless noted.
A further test has as its system CCRF-CEM leukemia. The note with it: 10 µM unless noted.
A further test concerns MOLT-4 leukemia. Conditions: 10 µM unless noted.
For the next test, the system named is SK-MEL-2 melanoma. Conditions: 10 µM.

Structures are written as SMILES. This is part of a sample that, as a whole, favours compounds with a hit. Of some 83,000 tested, about 20% had one in any assay.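 Single-dose data. Exposure time 48 hours. Values below 10 considered active.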 Calls of active or inactive are those of the source.

On to `c1cn2cc(-c3ccc4cn[nH]c4c3)nc(Nc3ccc(N4CCOCC4)cc3)c2n1`, for which the growth in the test with HCT-15 colon was 66.5% (inactive); in the test with HT29 colon, 32.7% (inactive); with SNB-75 CNS, -3.9% (active); with SNB-19 CNS, 50.3% (inactive); with U251 CNS it was 41.5% (inactive); in the test with PC-3 prostate, 43.3% (inactive). The growth in the test on SK-MEL-5 melanoma is 71.4% (inactive); in the test with UACC-62 melanoma, 53.3% (inactive); in the test on LOX IMVI melanoma, 56.4% (inactive); in the test with SK-MEL-28 melanoma, 63% (inactive); in the test on EKVX NSCLC it was 83.9% (inactive); in the test on SN12C renal it was 41.3% (inactive). In addition, the growth was 65.1% (inactive) in the test on UO-31 renal; 76.1% (inactive) in the test with TK-10 renal; 39% (inactive) in the test on ACHN renal; 39.4% (inactive) in the test on CAKI-1 renal; 68.7% (inactive) with A498 renal; 66.9% (inactive) in the test on CCRF-CEM leukemia. Further, the growth with MOLT-4 leukemia is 61.8% (inactive).

For the compound `CN1CCN(CC(=O)Nc2ccc(-c3nc4ccccc4s3)cc2)CC1`, the growth in the test with HCT-15 colon was 52.9% (inactive); in the test with HT29 colon it was 39.6% (inactive); in the test with SNB-75 CNS it was 73.1% (inactive); in the test on SNB-19 CNS, 89.7% (inactive); in the test with U251 CNS it was 67.5% (inactive); with PC-3 prostate, 83.6% (inactive). Further, the growth in the test on SK-MEL-5 melanoma was 73.7% (inactive); in the test with UACC-62 melanoma, -35.8% (active); with LOX IMVI melanoma, -33.7% (active); with SK-MEL-28 melanoma, 33.8% (inactive); in the test with EKVX NSCLC it was 83.7% (inactive); with SN12C renal, 77.7% (inactive). The growth in the test with UO-31 renal was 57.5% (inactive); with TK-10 renal it was 94.8% (inactive); with ACHN renal, 71.2% (inactive); with CAKI-1 renal, 73.5% (inactive); in the test on A498 renal, 59.5% (inactive); in the test on CCRF-CEM leukemia, 63.7% (inactive). Further, the growth in the test with MOLT-4 leukemia was 78% (inactive).

In the case of `O=C(Nc1nc2cccc(-c3ccc(CN4CCS(=O)(=O)CC4)cc3)n2n1)C1CC1`, the growth was 94.7% (inactive) in the test with HCT-15 colon; 65.4% (inactive) in the test on HT29 colon; 90.3% (inactive) in the test on SNB-75 CNS; 48% (inactive) in the test with SNB-19 CNS; 65.3% (inactive) in the test with U251 CNS; 76.9% (inactive) in the test on PC-3 prostate. For the same compound, the growth in the test on SK-MEL-5 melanoma was 74.6% (inactive); in the test with UACC-62 melanoma, 87.6% (inactive); with LOX IMVI melanoma it was 60.4% (inactive); in the test on SK-MEL-28 melanoma it was 90.2% (inactive); with EKVX NSCLC, 106% (inactive); with SN12C renal it was 76.8% (inactive). Also, the growth is 75.3% (inactive) in the test on UO-31 renal; 66.3% (inactive) in the test on TK-10 renal; 93.6% (inactive) in the test with ACHN renal; 88.4% (inactive) in the test with CAKI-1 renal; 60.8% (inactive) with A498 renal; 30.9% (inactive) with CCRF-CEM leukemia. Besides, in the test with MOLT-4 leukemia, the growth is 41% (inactive).

Consider `O=C1C=CC2(NN=C(c3ccccc3)N2c2cccc(Cl)c2)C(Cl)=C1` (stereo unspecified), for which the growth in the test with HCT-15 colon was 79.6% (inactive); in the test on HT29 colon it was 87.8% (inactive); in the test on SNB-75 CNS, 82% (inactive); with SNB-19 CNS it was 94.3% (inactive); with U251 CNS, 84.6% (inactive); in the test on PC-3 prostate, 58.3% (inactive). Further, the growth with SK-MEL-5 melanoma is 91.8% (inactive); in the test with UACC-62 melanoma, 44.3% (inactive); with LOX IMVI melanoma, 71.2% (inactive); with SK-MEL-28 melanoma, 111% (inactive); in the test with EKVX NSCLC it was 67.5% (inactive); in the test on SN12C renal, 84.4% (inactive). Also, the growth was 51.5% (inactive) in the test on UO-31 renal; 100% (inactive) in the test on TK-10 renal; 63.7% (inactive) in the test with ACHN renal; 79.8% (inactive) with CAKI-1 renal; 83.4% (inactive) in the test with A498 renal; 41.6% (inactive) in the test on CCRF-CEM leukemia. The growth in the test on MOLT-4 leukemia is 39.2% (inactive).

In the case of `Cc1nn(-c2ccccc2)c2c1N=c1s/c(=C\c3cn(-c4ccccc4)nc3-c3ccc(Cl)cc3)c(=O)n1C(C)N2` (stereo unspecified), the growth is 85.8% (inactive) in the test on HCT-15 colon; 94.3% (inactive) in the test with HT29 colon; 86.4% (inactive) in the test with SNB-75 CNS; 98.9% (inactive) in the test with SNB-19 CNS; 85.2% (inactive) with U251 CNS; 82.4% (inactive) in the test on PC-3 prostate. Also, the growth in the test with SK-MEL-5 melanoma was 85% (inactive); in the test on UACC-62 melanoma it was 106% (inactive); in the test with LOX IMVI melanoma, 87.6% (inactive); with SK-MEL-28 melanoma, 118% (inactive); with EKVX NSCLC, 84.8% (inactive); in the test with SN12C renal, 91.5% (inactive). The growth was 70.1% (inactive) in the test on UO-31 renal; 152% (inactive) in the test with TK-10 renal; 83.7% (inactive) in the test with ACHN renal; 83.6% (inactive) in the test with CAKI-1 renal; 123% (inactive) with A498 renal; 110% (inactive) in the test with CCRF-CEM leukemia. In the test on MOLT-4 leukemia, the growth is 95.3% (inactive).

For `COc1cc2c(cc1OCCCCCCN1CCN(c3ncnc4ccccc34)CC1)N=CC1CCCN1C2=O` (stereo unspecified), the growth with HCT-15 colon is -2.53% (active); with HT29 colon, 10.9% (inactive); in the test with SNB-75 CNS, -46.9% (active); in the test on SNB-19 CNS, 17% (inactive); in the test on U251 CNS, 0.0332% (active); with PC-3 prostate it was -23.1% (active). Moreover, the growth in the test with SK-MEL-5 melanoma was -87.2% (active); in the test on UACC-62 melanoma, -95.8% (active); with LOX IMVI melanoma it was -51.1% (active); with SK-MEL-28 melanoma it was -4.17% (active); in the test on SK-MEL-2 melanoma, 3.62% (active); in the test on EKVX NSCLC, -8.7% (active). For the same compound, the growth in the test on SN12C renal is -10.4% (active); with TK-10 renal, 1.29% (active); in the test with ACHN renal, 0.483% (active); in the test on CAKI-1 renal, -19.6% (active); in the test on CCRF-CEM leukemia, -32.8% (active); in the test on MOLT-4 leukemia, -32.1% (active).

Regarding `CN1C/C=C\CCOc2cccc(c2)-c2ccnc(n2)Nc2cccc(c2)C1`, the growth with HCT-15 colon is -16.9% (active); with HT29 colon it was -16.8% (active); with SNB-75 CNS it was -98.6% (active); in the test on SNB-19 CNS, 0.69% (active); in the test with U251 CNS it was -52.9% (active); in the test on PC-3 prostate, -41.9% (active). For the same compound, the growth was -95.1% (active) in the test with SK-MEL-5 melanoma; -62.7% (active) with UACC-62 melanoma; -79.4% (active) in the test with LOX IMVI melanoma; -76% (active) in the test with SK-MEL-28 melanoma; -14.7% (active) in the test on EKVX NSCLC; -41.5% (active) in the test with SN12C renal. Also, the growth is -79.3% (active) with UO-31 renal; -53.2% (active) in the test on TK-10 renal; -37.9% (active) in the test on ACHN renal; -87.9% (active) with CAKI-1 renal; -77.8% (active) in the test on A498 renal; 3.32% (active) in the test on CCRF-CEM leukemia. Further, the growth in the test with MOLT-4 leukemia was -20% (active).

For the compound `CC(C)Nc1cc(-c2c[nH]c(C(=O)N[C@H](CO)c3cccc(Cl)c3)c2)c(Cl)cn1`, the growth was 25.1% (inactive) in the test with HCT-15 colon; 1.57% (active) in the test on HT29 colon; 51.8% (inactive) in the test with SNB-75 CNS; 51.3% (inactive) in the test on SNB-19 CNS; 28% (inactive) with U251 CNS; 34.9% (inactive) in the test with PC-3 prostate. Further, the growth was -7.93% (active) in the test on SK-MEL-5 melanoma; 11.7% (inactive) in the test with UACC-62 melanoma; 14% (inactive) in the test with LOX IMVI melanoma; 5.19% (active) in the test with SK-MEL-28 melanoma; 38.9% (inactive) in the test on EKVX NSCLC; 52.2% (inactive) in the test with SN12C renal. Further, the growth in the test with UO-31 renal was 18.2% (inactive); in the test on TK-10 renal, 16.2% (inactive); with ACHN renal it was 31% (inactive); in the test with CAKI-1 renal, 35.3% (inactive); in the test with A498 renal, 4.24% (active); in the test with CCRF-CEM leukemia, 26.1% (inactive). Further, the growth with MOLT-4 leukemia was 12.6% (inactive).
